# Values without a mark were called inactive. Results filed as inconclusive are left out. For some assays here: Entries with a potency or affinity are not part of this list. Calls of active or inactive are those of the source. Unless noted, no rule for the calls is given here.
# How the values were obtained:
# [1] = Ebola virus entry assay, green fluorescence channel
# [2] = Ebola virus entry assay, blue channel fluorescence
# [3] = Ebola virus entry assay, ratio channel
# [4] = Ebola virus entry assay, reporter ratio channel; Channel type: primary
# [5] = Ebola virus entry assay, blue channel (ratio component)
# [6] = qHTS assay for cell viability of HEK293 cells (AID 743288; active = well fitted curve in the direction sought with a large enough effect; an effect the other way counts as inactive or inconclusive; also: % is scaled to controls: 0 for no effect and ±100 for the full control effect; nearly all actives have a fitted effect of over 50% in size); details: ATP luminescence (CellTiter-Glo), 18 h; max response: active compounds read low
# Summary of the method: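 Environmental chemicals tested in qHTS format against parental HEK293 cells; 18 h treatment, 37 C; read-out ATP luminescence (CellTiter-Glo), 30 min RT development.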
# [7] = qHTS assay for cell viability of the p53RE-bla HCT-116 cell line (AID 743292; active = well fitted curve in the direction sought with a large enough effect; an effect the other way counts as inactive or inconclusive; also: % is scaled to controls: 0 for no effect and ±100 for the full control effect; nearly all actives have a fitted effect of over 55% in size); details: p53RE-bla HCT-116 viability, ATP luminescence, 16 h; series mostly up to 95 µM
# Summary of the method: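 ATP-based luminescence, 16 h compound exposure at 37 C, p53RE-bla HCT-116 cells at 4,000/well.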
# [8] = qHTS assay for measurement of the activity of small molecule inhibitors on Zika virus induced Caspase-3 activity in human iPSC derived neural progenitor cells (hNPCs) (AID 1224857; active = well fitted curve in the direction sought with a large enough effect; an effect the other way counts as inactive or inconclusive; also: % of control where 0% means no effect; nearly all actives have a fitted effect of over 65% in size); details: hNPCs ZIKV-induced caspase-3/7, Caspase-Glo luminescence, 6 h; series mostly up to 45.7 µM
# Summary of the method: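 Pretreat hNPCs with compound 1 h; infect ZIKV 2 FFU/cell; 6 h 37 C, 5% CO2; Caspase-Glo 3/7, 30 min RT; luminescence; normalize to no-virus and virus-only wells.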
# For efficacy in this document: 0% is about no effect.
smiles,measurement,setting,value
COc1ccc(-c2nc3ccc(C4=NNC(=O)CC4C)cc3[nH]2)cc1 (centres undefined),efficacy,[1],23.5%
same,outcome,[2],inactive
same,AC50,[3],14.1 µM (active)
same,AC50,[4],14.1 µM (active)
same,outcome,[5],inactive
CCC(=O)O[C@]1(C(=O)SCF)[C@H](C)C[C@H]2[C@@H]3C[C@H](F)C4=CC(=O)C=C[C@]4(C)[C@@]3(F)[C@@H](O)C[C@@]21C,efficacy,[1],69.2%
same,outcome,[2],inactive
same,outcome,[3],inactive
same,outcome,[4],inactive
same,outcome,[5],inactive
COc1cc2c(cc1OC)C(C(C(=O)N(CCc1ccc(OC)c(OC)c1OC)CCc1ccc(OC)c(OC)c1OC)c1ccccc1)=NCC2 (centres undefined),efficacy,[1],62.1%
same,outcome,[2],inactive
same,AC50,[3],11.2 µM (active)
same,AC50,[4],11.2 µM (active)
same,outcome,[5],inactive
CC(=O)OCC(=O)[C@@]1(O)CC[C@H]2[C@@H]3CCC4=CC(=O)C=C[C@]4(C)[C@H]3[C@@H](O)C[C@@]21C,efficacy,[1],-46.1%
same,outcome,[2],inactive
same,outcome,[3],inactive
same,outcome,[4],inactive
same,outcome,[5],inactive
CCOP(=S)(OCC)O/N=C(\C#N)c1ccccc1,max response,[6],-1.29%
same,outcome,[7],inactive
same,efficacy,[1],-42.7%
same,outcome,[2],inactive
same,outcome,[3],inactive
same,outcome,[4],inactive
same,outcome,[5],inactive
same,Potency,[8],inactive
O=C1OC2(c3ccc(O)cc3Oc3cc(O)ccc32)c2ccccc21,AC50,[1],25.1 µM (active)
same,outcome,[2],inactive
same,AC50,[3],7.94 µM (active)
same,AC50,[4],7.94 µM (active)
same,outcome,[5],inactive
c1ccc(CNCCNCc2ccccc2)cc1,efficacy,[1],55.2%
same,outcome,[2],inactive
same,outcome,[3],inactive
same,AC50,[4],25.1 µM (active)
same,outcome,[5],inactive
CC(C)(C)CC(=O)OCC(=O)[C@@]1(O)CC[C@H]2[C@@H]3CCC4=CC(=O)C=C[C@]4(C)[C@H]3[C@@H](O)C[C@@]21C,efficacy,[1],47.7%
same,outcome,[2],inactive
same,outcome,[3],inactive
same,AC50,[4],28.2 µM (active)
same,outcome,[5],inactive
COC[C@@H](c1ccc(C(F)(F)F)cc1)N1CCN(C2(C)CCN(C(=O)c3c(C)ncnc3C)CC2)C[C@H]1C,efficacy,[1],69.2%
same,outcome,[2],inactive
same,AC50,[3],25.1 µM (active)
same,AC50,[4],25.1 µM (active)
same,outcome,[5],inactive
C[C@@H]1O[C@@H](O[C@@H]2C=C3CC[C@@H]4[C@H](CC[C@]5(C)[C@@H](c6ccc(=O)oc6)CC[C@]45O)[C@@]3(C)CC2)[C@H](O)[C@H](O)[C@H]1O,efficacy,[1],35.7%
same,AC50,[2],8.91 µM (active)
same,AC50,[3],7.94 µM (active)
same,AC50,[4],7.94 µM (active)
same,Potency,[8],inactive
Cc1nc2ccccc2c(=O)n1-c1ccccc1Cl,efficacy,[1],30.7%
same,outcome,[2],inactive
same,AC50,[3],20 µM (active)
same,AC50,[4],20 µM (active)
same,outcome,[5],inactive
same,Potency,[8],inactive
Clc1ccc(C(OCCN2CCCCC2)c2ccccc2)cc1 (centres undefined),efficacy,[1],53.2%
same,AC50,[2],14.1 µM (active)
same,AC50,[3],14.1 µM (active)
same,AC50,[4],14.1 µM (active)
same,Potency,[8],inactive
Clc1ccc(CSC(Cn2ccnc2)c2ccc(Cl)cc2Cl)cc1 (centres undefined),efficacy,[1],-183%
same,AC50,[2],5.62 µM (active)
same,AC50,[3],4.47 µM (active)
same,AC50,[4],4.47 µM (active)
same,Potency,[8],inactive
Cc1nnc2n1-c1sc(CCc3ccc(CC(C)C)cc3)cc1C(c1ccccc1Cl)=NC2C (centres undefined),efficacy,[1],144%
same,AC50,[2],39.8 µM (active)
same,AC50,[3],31.6 µM (active)
same,AC50,[4],31.6 µM (active)
same,Potency,[8],inactive
COc1cc(C[C@@H](C)N)c(OC)cc1Br,efficacy,[1],42.4%
same,AC50,[2],31.6 µM (active)
same,AC50,[3],31.6 µM (active)
same,AC50,[4],31.6 µM (active)
same,Potency,[8],inactive
CN1C(=O)[C@@H](NC(=O)c2cc3ccccc3[nH]2)N=C(c2ccccc2)c2ccccc21,efficacy,[1],-160%
same,AC50,[2],39.8 µM (active)
same,outcome,[3],inactive
same,outcome,[4],inactive
same,Potency,[8],inactive
CC[C@H]1C[C@@H]2C[C@H]3c4[nH]c5ccc(OC)cc5c4CCN(C2)[C@@H]13,efficacy,[1],66.1%
same,AC50,[2],31.6 µM (active)
same,AC50,[3],39.8 µM (active)
same,AC50,[4],39.8 µM (active)
same,Potency,[8],inactive
c1ccc2nc(N3CCNCC3)ccc2c1,efficacy,[1],106%
same,AC50,[2],39.8 µM (active)
same,AC50,[3],35.5 µM (active)
same,AC50,[4],35.5 µM (active)
same,Potency,[8],inactive
O=C1CN2CCOC2(c2ccccc2Cl)c2cc(Cl)ccc2N1 (centres undefined),efficacy,[1],46.2%
same,outcome,[2],inactive
same,outcome,[3],inactive
same,outcome,[4],inactive
same,Potency,[8],inactive
C#C[C@]1(O)CC[C@H]2[C@@H]3CCC4=CC(=O)CCC4=C3C=C[C@@]21CC,efficacy,[1],138%
same,AC50,[2],20 µM (active)
same,AC50,[3],15.8 µM (active)
same,AC50,[4],15.8 µM (active)
same,Potency,[8],inactive
CC(N)C(=O)OC(C)(C)Cc1ccc(Cl)cc1 (centres undefined),efficacy,[1],77%
same,AC50,[2],15.8 µM (active)
same,AC50,[3],14.1 µM (active)
same,AC50,[4],14.1 µM (active)
same,Potency,[8],inactive
CC(=O)OC1(c2ccccc2)CCN(CCc2ccccc2)CC1,efficacy,[1],56.2%
same,AC50,[2],31.6 µM (active)
same,AC50,[3],31.6 µM (active)
same,AC50,[4],31.6 µM (active)
same,Potency,[8],inactive
CN1CCC(N(Cc2ccccc2)c2ccccc2)CC1,efficacy,[1],45.7%
same,AC50,[2],7.08 µM (active)
same,AC50,[3],4.47 µM (active)
same,AC50,[4],4.47 µM (active)
same,Potency,[8],inactive
OC(c1ccccc1)(c1ccccc1)C1CCNCC1,efficacy,[1],37.5%
same,AC50,[2],20 µM (active)
same,AC50,[3],15.8 µM (active)
same,AC50,[4],15.8 µM (active)
same,Potency,[8],inactive
O=C(N[C@@H]1N=C(c2ccccc2F)c2cccc3c2N(CC3)C1=O)c1cc2ccccc2[nH]1,efficacy,[1],-148%
same,AC50,[2],25.1 µM (active)
same,AC50,[3],15.8 µM (active)
same,AC50,[4],15.8 µM (active)
same,Potency,[8],inactive
Oc1ccc2[nH]cc(CCCCN3CC=C(c4ccccc4)CC3)c2c1,efficacy,[1],50.4%
same,AC50,[2],6.31 µM (active)
same,AC50,[3],8.91 µM (active)
same,AC50,[4],8.91 µM (active)
same,Potency,[8],inactive

# Source: PubChem BioAssay (NCATS)
